VACV E9 pol inh: vaccinia E9 polymerase processive synthesis inhibitors, primary screen, biochemical, absorbance; Vaccinia virus DNA polymerase (E9) processive complex; in vitro processive DNA synthesis, absorbance read-out; hits give low values; normalized absorbance, % (concentration not given with the values); hit rate 0.94% among 46,000; AID 493162, 2011; in the data active = normalized absorbance mostly below about 85%, no sharp cut-off; inactive = mostly above about 86%
A number is an active result; n = inactive; ! = not confirmed by another sample. The sample as a whole holds a higher share of hits than the screen did.

SMILES	VACV E9 pol inh
c1ccc(-c2nc(N3CCCC3)nc3ccccc23)cc1	n
O=C(/C=C/c1ccc(Br)o1)/C=C/c1ccc(Br)o1	48.6
Cc1cc(Nc2ccccc2)n(C(C)(C)C)n1	n
CC[n+]1ccc(C)c2ccccc21	n
N=C(N)c1cccc(NC(=O)Nc2cccc(C(=N)N)c2)c1	77.1
CCOC(=O)c1c(NC(=O)CCN2CCOCC2)sc(C)c1-c1ccccc1	n
CCCNC(=O)Cn1ncc2c3ccccc3n(Cc3ccccc3)c2c1=O	n
COc1cc(C(F)(F)F)c(C(=O)N(C)Cc2ccccc2Cl)cn1	n
Cc1cc(Nc2ccccc2)n2cnnc2n1	n
Cc1oc(-n2c(C)ccc2C)c(C#N)c1C	n
Cc1sc(NC(=O)Cn2nc(C(F)(F)F)cc2C)c(C(N)=O)c1C	n
Cc1ccc(C(=O)NCCN2CCCC2)cc1	n
COc1ccc(C2=C(Nc3ccc(C(=O)N4CCOCC4)cc3)c3ccccc3C2=O)cc1	n
CCOCC(=O)OCc1ccc(Cl)cc1	n
O=C(O)c1cnn(-c2ccccc2)c1-n1cccc1CNCc1ccccc1	n
NC(N)=Nc1nc(-c2ccccc2)c2ccccc2n1	51
Cc1ccc(C(=O)NCc2ccc3[nH]c4c(c3c2)CCCC4)cc1C	n
O=C(CCc1c[nH]c2ccccc12)OCc1c(Cl)cccc1Cl	n
Cc1ccc(S(=O)(=O)c2ccc(NN)cc2)cc1	n
N#CCOc1ccc2c(C#N)c3ccccn3c2c1	n
O=C1CC(c2ccccc2)c2c(ccc3ccccc23)N1 (centres undefined)	83.5
CCn1cc(C(=O)O)c(=O)c2cc(F)c(N3CCNCC3)cc21	77
CCOc1ccc(NC(=O)c2sc(C)c(CC(=O)Nc3ccc(Cl)cc3)c2O)cc1	80
COc1ccc2nc(-c3ccccc3)cc(C(=O)O)c2c1	n
CCC(=O)Nc1ccc(-c2cn3cccc(C)c3n2)cc1	n
SMILES	VACV E9 pol inh
Cc1cccc(NC(=O)Nc2cccc(C)c2)c1	n
Cc1ccc(CNCc2ccccc2)o1	n
CCC(=O)Nc1cccc(-c2cn3cccnc3n2)c1	n
N#Cc1ccccc1N=Cc1cccc(O)c1O	86
CC(C)Cn1c(=O)c(C#N)cc2c(=O)n3ccccc3nc21	n
c1ccc(Nc2nc3nonc3nc2Nc2ccccc2)cc1	n
CCC(=O)N/C(N)=N\c1nc(C)c2ccccc2n1	n
N#Cc1nc(-c2ccc(Cl)cc2)oc1NC1CC1	n
Cc1cc(C)cc(OCC(=O)N2CCCC2)c1	n
Cc1cc(Br)ccc1SCC(=O)OCC(=O)N1CCCC(C)C1 (centres undefined)	n
N/N=C1\CCCc2c1[nH]c1ccc(C(=O)NN)cc21	46
Cc1cc(=O)oc2cc(OCC(=O)O)c(Cl)cc12	n
CCN1C(=S)NC2c3cc(C)ccc3OC13CCCC23 (centres undefined)	n
COC(=O)c1ccccc1C(=O)c1ccccc1	n
Cc1ccc(S(=O)(=O)/C(C#N)=C/c2ccc(-c3ccc(Cl)cc3)o2)cc1	n
COC(=O)C1COc2ccccc2O1 (centres undefined)	n
COC(=O)c1cccc(NC(N)=S)c1	n
Cc1cc(NCCNc2ccccc2)c2ccc3ccccc3c2n1	71.6
Cc1ccc(C)c(N2C(=O)CS/C2=C(/C#N)S(=O)(=O)c2ccccc2)c1	n
Oc1c(Cl)cc(Cl)cc1/C=N/c1nc2c(s1)CCCC2	n
Cc1cc2n(c(=O)c1C(N)=O)CCO2	n
O=C(COC(=O)c1cccc(F)c1)Nc1cc(Cl)cc(Cl)c1	n
O=C(O)CNS(=O)(=O)/C=C/c1ccccc1	n
O=C(O)c1ccc(CS(=O)(=O)c2ccccc2)o1	19.0
O=C(O)/C=C/c1ccc(Br)o1	71.9
SMILES	VACV E9 pol inh
O=C(CNC(=S)N(Cc1ccccc1)Cc1cccs1)NC1CCCCC1	77.2
Cc1ccc(Nc2ccc(C)cc2)cc1	n
CCOC(=O)c1c(NC(C)=O)sc(Br)c1-c1ccc(C)cc1	n
CC1(C)CC(=O)C2=C(C1)NC1=C(C(=O)CC(C)(C)C1)C2c1cccc(F)c1	n
Cc1cc(Nc2ccccc2)n(-c2ccccc2C(=O)O)n1	86.5
CCn1cc(C(=O)O)c(=O)c2cnc(N3CCNCC3)nc21	n
CCN1CCN(CCCNC(=O)c2ccc3nc(/C=C(\O)c4ccc(OC)cc4)c(=O)[nH]c3c2)CC1	48
O=C(O)CNC(=S)N(Cc1cccs1)C1CCCCC1	n
O=S(=O)(Nc1cccc(Br)c1)c1cccs1	n
Cn1c(-c2ccc3ccccc3n2)[n+](C)c2ccccc21	n
O=C(NCCc1cn2ccccc2n1)c1cccc(C(F)(F)F)c1	n
CC(C)c1ccc2[nH]c3c(c2c1)CCC/C3=N\O	n
FC(F)(F)c1n[nH]c(=S)n1/N=C/c1ccc(Cl)cc1	n
CC[C@H]1OC(=O)[C@H](C)[C@@H](O[C@H]2C[C@@](C)(OC)[C@@H](O)[C@H](C)O2)[C@H](C)[C@@H](O[C@@H]2O[C@H](C)C[C@H](N(C)C)[C@H]2O)[C@](C)(O)C[C@@H](C)C(=O)[C@H](C)[C@@H](O)[C@]1(C)O	22.6!
OC(COc1ccccc1Br)CN1CCNCC1 (centres undefined)	n
CCCN1C(=O)C(O)(c2c[nH]c3ccccc23)c2ccccc21 (centres undefined)	n
O=c1oc(-c2ccc(F)cc2)nc2sc3c(c12)CCCC3	n
CSc1nnc(NC(=O)c2cccs2)s1	n
CCn1c2c(c3cc(Br)ccc31)CCCC2=O	n
CN(C)CC(O)Cn1c2ccccc2c2ccccc21 (centres undefined)	n
CCCCN(C)S(=O)(=O)c1ccc(C(=O)Nc2sccc2C#N)cc1	n
C(=NCc1cccnc1)c1ccc2c(c1)OCO2	n
CO[C@@H]1O[C@H](COC(=O)c2ccccc2)[C@H](OC(=O)c2ccccc2)[C@H]1OC(=O)c1ccccc1	n
Cc1ccc(C)n1C(CC(=O)O)C1CCCCC1 (centres undefined)	70
CN(CC(O)Cn1c2ccccc2c2ccccc21)S(=O)(=O)c1ccc(Cl)cc1 (centres undefined)	n
SMILES	VACV E9 pol inh
O=C(c1snc2ccc(Cl)cc12)N1CCN(c2ccccc2)CC1	n
C[n+]1cc(-c2ccc3ccccc3n2)cc2ccccc21	84.8
Cc1ccc(Cn2nnc3c(=O)n(Cc4ccc(C(F)(F)F)cc4)cnc32)cc1	n
CCOC(=O)c1cc(-c2ccnn2C(=O)c2ccccc2)on1	n
O=C1CNC(=O)N1/N=C/c1cccc2ccccc12	n
CC(C)c1cc(C(C)C)c(S(=O)(=O)N2CC3C4C=CC(C4)C3C2)c(C(C)C)c1 (centres undefined)	n
COc1ccc2nc(Nc3ccccc3)sc2c1	n
O=C1CCCCC1Sc1nc2ccccc2[nH]1 (centres undefined)	n
COc1cc(F)ccc1S(=O)(=O)N1CCCCC1C (centres undefined)	n
OC(CN1CCNCC1)Cn1c2ccccc2c2cc(Br)ccc21 (centres undefined)	56
COc1ccc2cc3cc(C(=O)NCCC(C)C)sc3nc2c1	n
C(=NCc1cccnc1)c1c2ccccc2cc2ccccc12	42
COC(=O)C1Cc2ccccc2CN1 (centres undefined)	n
NC(=O)CSc1nnc(-c2c[nH]c3ccccc23)n1-c1ccc(F)cc1	n
O=C(NO)c1cccc2c1-c1ccccc1/C2=N/O	n
COc1ccc(OCc2c(C#N)c3ccccc3n2C)cc1	n

Source: PubChem (ICCB-Longwood Screening Facility, Harvard Medical School)
